Experimental findings from PubChem BioAssay AID493131 (Broad Institute, 2011) are described below.

Among all 340,000 compounds or so, about 3,300 (0.97%) were called active. The entries come from a sample that favours actives as a whole. A number with no mark means an inactive call.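 The calls were made as follows: active = mean activation above about 17%, with every replicate also reaching it (limit read from the data, passing the limit was not always enough); inconclusive = only one of the two conditions met; inactive = the rest.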

For the assay, the target named is Protein FosB (Mus musculus) (UniProt P13346). Put plainly: activators of delta FosB homodimer, primary screen, biochemical, fluorescence polarization, TAMRA-CDK5 oligo, single point (AID 493131). To be noted: purified delta FosB, at 25 µM, active compounds read high, percent of positive-control signal above neutral wells. Background: Fluorescence polarisation rises when a labelled molecule tumbles more slowly, as on binding a larger partner.
Sequence of Protein FosB (Mus musculus) (P13346 whole entry, looked up): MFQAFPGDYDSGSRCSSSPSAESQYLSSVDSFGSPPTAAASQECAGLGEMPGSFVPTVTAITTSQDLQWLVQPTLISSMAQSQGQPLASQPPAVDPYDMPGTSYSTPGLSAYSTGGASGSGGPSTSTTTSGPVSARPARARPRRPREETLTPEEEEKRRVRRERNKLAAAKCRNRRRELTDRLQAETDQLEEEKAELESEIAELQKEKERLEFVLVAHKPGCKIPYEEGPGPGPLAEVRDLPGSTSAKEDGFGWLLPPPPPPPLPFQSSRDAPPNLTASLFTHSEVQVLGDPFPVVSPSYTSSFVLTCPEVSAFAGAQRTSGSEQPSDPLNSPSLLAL
For the compound `COc1ccc(-c2cc3ncccc3cn2)cc1`, the activation was -21.2%.

Consider `Cc1[nH]c2c(C(=O)N3CCCC(CCC(=O)NCc4ccccc4F)C3)cccc2c1C` (centres undefined), for which the activation was -10%.

As to `CC(OC(=O)c1cc2ccccc2o1)C(=O)Nc1ccc(N2CCOCC2)cc1` (centres undefined), the activation was -0.675%.

For `COc1ccc(C(=O)NN2C(=O)C3C(c4ccccc4)C=CC(c4ccccc4)C3C2=O)cc1` (centres undefined), the activation was -10.4%.

For `C/C=C(\C)C(=O)N1CC2(CC(c3cccc(NC(=O)CCCCC)c3)=NO2)C[C@@H]1C(N)=O` (some centres undefined), the activation was -1.2%.

Consider `CCn1nc(C)c(/C=N/NC(=O)Cc2ccc(Cl)cc2)c1C`, for which the activation is -5.48%.

Turning to `COc1ccc(C(=O)n2nc(-c3ccc(C)cc3)nc2N)cc1OC`, the activation was 8.05%.

With `COC(=O)c1ccc(NC(=O)CSc2nc(N)c(NC(=O)c3ccc(Br)o3)c(=O)[nH]2)cc1`, the activation was 10.1%.

In the case of `COc1ccc(OCCCC(=O)Nc2nnc(C3CCCO3)s2)cc1` (centres undefined), the activation was -9.89%.

On to `O=C(Nc1ccccc1)c1ccc(NC(=O)c2cccs2)cc1`, for which the activation is 19% (active).

For `Cn1ncc2c(NNC(=O)Cc3cccc4ccccc34)ncnc21`, the activation is 2.75%.

Consider `Cc1cc(C)cc(NC(=O)C(OC(=O)c2ccc(O)cc2)c2ccccc2)c1` (centres undefined), for which the activation is 6.84%.

Take `COc1ccc(C(=O)Nc2cccc(S(C)(=O)=O)c2)cc1`: the activation is -0.053%.

Turning to `Cc1cccc(Nc2nnc(SCC(=O)c3c(N)n(C4CC4)c(=O)[nH]c3=O)s2)c1C`, the activation was -2.18%.

As to `COc1ccccc1NC(=O)CCC(=O)OC(C)C(=O)c1ccccc1` (centres undefined), the activation is -0.918%.

As to `NN=C(NN=Cc1ccccc1)c1ccccc1`, the activation was -14.8%.

Regarding `CCc1ccc(CNC(=O)C2CC(=O)N(CCc3ccc(C)cc3)C2)cc1` (centres undefined), the activation is -3.6%.

As to `COc1ccc(-c2cc(=O)oc3cc(OC(C)C(=O)Nc4ccc(CN5CCOCC5)cc4)ccc23)cc1` (centres undefined), the activation was 28.5% (active).

For `CCn1ccnc1CNC(=O)CC1C(=O)NCCN1Cc1ccc(F)cc1Cl` (centres undefined), the activation is -11.3%.

As for `COC(=O)c1ccc(CSc2ccc(S(=O)(=O)N3CCCCC3)cn2)cc1`, the activation is 8.71%.

In the case of `COc1ccc(Cn2c(=O)cc(C)[nH]c2=S)cc1`, the activation was -1.58%.

As to `CCOc1ccc(OCC(=O)Nc2c3c(nn2C(C)(C)C)CS(=O)(=O)C3)cc1`, the activation is -1.81%.

For the compound `O=C(CN1C(=O)c2cccc3cccc1c23)Nc1ccccc1`, the activation is 28.7% (active).

In the case of `COc1ccc2sc(-c3ccc(N(C)C)cc3)c(-c3ccc4cc[nH]c4c3)c2c1`, the activation was -4.04%.

As to `C=CCn1c2ccccc2c2nnc(SCc3[nH]c(=O)[nH]c3C(=O)CCCCC(=O)OCC)nc21`, the activation is -0.527%.

In the case of `COc1ccc(N(CC(=O)N/N=C/c2cccc3c2OCCO3)S(=O)(=O)c2ccc(NC(C)=O)cc2)cc1`, the activation was -0.26%.

For `CCCCn1c(N)c(N(CCC(C)C)C(=O)COC(=O)c2ccc(CC)cc2)c(=O)[nH]c1=O`, the activation was 23.1% (active).

Regarding `Cc1c(/C=N\NC(=O)c2cc3ccccc3o2)c2ccccc2n1C`, the activation is -8.02%.

For `Cc1sc2ncnc(N3CCC(C(=O)Nc4nc5ccc(Cl)cc5s4)CC3)c2c1C`, the activation was 43.5% (active).

`O=C(N/N=C/c1ccco1)c1ccc(NC(=O)C2CC2)cc1`: the activation was 31.9% (active).

With `Cn1cccc1/C=C1\SC(=O)N(CC(=O)Nc2ccc(F)cc2)C1=O`, the activation was 30.6% (active).

For the compound `CC(C)NS(=O)(=O)c1ccc(OCC(=O)Nc2ccc3c(c2)OCCO3)cc1`, the activation was -10.5%.

Turning to `O=C(CCc1nnc(CCCCc2ccccc2)o1)NC(c1cccnc1)C(F)(F)F` (centres undefined), the activation was -5.13%.

For the compound `CNc1nc(SC)nc(N(C#N)CC(=O)OC)n1`, the activation is 0.989%.

With `CCOC(=O)C1=C(C)N(C[C@@H]2CC[C@@H](Cc3ccc(-c4ccccc4)cc3)O2)C(=O)NC1c1ccc([N+](=O)[O-])cc1` (some centres undefined), the activation was -9.34%.

Regarding `COc1ccccc1CNC(=O)c1cc(=O)c2ccccc2o1`, the activation was -8.74%.

As for `COc1cccc(NC(=O)CN(C)C(=O)Cc2ccc(Cl)cc2Cl)c1`, the activation is -4.55%.

`CCCCN(C(=O)c1ccc(OC(F)(F)F)cc1)c1c(N)n(CCC)c(=O)[nH]c1=O`: the activation is -2.28%.

`CCC(=O)NC(Nc1cc(C)ccn1)(C(F)(F)F)C(F)(F)F`: the activation was -2.53%.

Consider `COc1cccc(CNC(=O)c2cccnc2Sc2ccc(Cl)cc2)c1`, for which the activation was -12%.

Consider `CNC(=O)C1CC(=O)N(c2ccc(OCC(=O)Nc3ccccc3C)cc2)C1` (centres undefined), for which the activation was 5.55%.

Turning to `COc1ccc(Nc2nc(NCc3ccco3)nc(N/N=C/c3ccccc3Cl)n2)cc1`, the activation was 43% (active).

`CCOC(=O)N1CCN(C(=O)C2CCCN(c3ncnc4c3sc3cccc(F)c34)C2)CC1` (centres undefined): the activation is -16.9%.

As for `CC(C)=C1C2CCC1C1C(=O)N(NC(=O)c3ccco3)C(=O)C21` (centres undefined), the activation is 5.44%.

On to `COc1ccc(/C=C/C(=O)Nc2ccc(C)cc2)cc1S(=O)(=O)N1CCOCC1`, for which the activation was -1.41%.

Take `CCOc1cc2ccccc2cc1C(=O)Nc1ccccn1`: the activation is -0.935%.

For the compound `CCN(CC)C(=O)C(=O)c1cn(CC(=O)NCc2ccc3c(c2)OCO3)c2ccccc12`, the activation was -0.7%.

As for `COc1ccc(Cn2c(=S)[nH]c3cc(C(=O)NCCCN4CCOCC4)ccc3c2=O)cc1`, the activation is -7.8%.

For `CSCCC(NC(=O)COc1ccccc1)C(=O)N(C)CC(=O)Nc1ccc(C)cc1` (centres undefined), the activation is -10.6%.

With `CCCCC1N2CC3([N+](=O)[O-])CN1CC([N+](=O)[O-])(C2)C3(C)C` (centres undefined), the activation is 0.0626%.

As for `CCN(CC)CCNC(=O)c1sc2ncn(CC(=O)Nc3ccc(C)c(Cl)c3)c(=O)c2c1C`, the activation was -141%.

For the compound `Fc1ccc(-c2ccc(CNCc3ccccn3)o2)cc1Cl`, the activation is -10.2%.

Turning to `CCNC(=O)COC(=O)/C=C/c1c(C)nn(Cc2cccc(OC)c2)c1Cl`, the activation is -7.6%.

On to `COC(=O)c1cccnc1NC(=S)NC(C)C`, for which the activation was -6.13%.

In the case of `NC(=O)c1nnsc1-c1ccc(-c2snnc2C(N)=O)cc1`, the activation is 12.3%.

As to `CC(C)(C)NC(=O)c1cccc(NC(=O)Cc2ccc(Br)cc2)c1`, the activation was -8.13%.

Take `Cc1ccc(C)c(N2CCN(S(=O)(=O)c3ccc4c(c3)oc(=O)n4C)CC2)c1`: the activation was -5.87%.

Take `Cc1cccc(CSc2nc3c(c(=O)n2C)SCC3)c1`: the activation is -8.87%.

`Cc1ccc(OS(=O)Nc2cccc3nccnc23)cc1` (centres undefined): the activation is -0.877%.

Turning to `CC(=O)Nc1ccc(NC(=O)COc2ccccc2C(=O)Nc2cccc(Cl)c2Cl)cc1`, the activation was 26% (active).

Take `CCc1ccc(CNC(=O)C2CCN(c3nnc(C)c4c(C)n(-c5ccc(C)cc5)nc34)CC2)cc1`: the activation was 82.7% (active).

For the compound `CC(C)C[C@H]1CN([C@@H](CC(C)C)CN2CCC[C@@H]2CN2C(=O)C(=O)NC[C@@H]2Cc2ccccc2)C(=O)C(=O)N1CCc1ccccc1`, the activation was -16%.

Turning to `O=C(Nc1ccc(N2CCCC2=O)cc1)c1cncc(Br)c1`, the activation was -1.59%.

As to `COc1ccc(CCN(C)C(=O)C23CC4CC(CC(Cl)(C4)C2)C3)cc1OC`, the activation is -11.5%.

On to `CC(C(=O)O)N1C(=O)c2cccc3cccc1c23` (centres undefined), for which the activation is 2.8%.

With `Cn1ccnc1SCC(=O)Nc1ccc2c(c1)OCCO2`, the activation was -4.18%.

`O=C(N/N=C/c1ccc(OCc2ccccc2)cc1)c1ccc(O)cc1`: the activation is 19.7% (active).

In the case of `OCCNc1nc(Nc2ccc(Cl)c(Cl)c2)nc2ccccc12`, the activation is 47% (active).

With `COc1ccc(CCN2C(=O)CC(N3CCC(C(N)=O)CC3)C2=O)cc1OC` (centres undefined), the activation is -2.97%.

With `O=C(CN1CCN(S(=O)(=O)/C=C/c2ccccc2)CC1)NC(=O)NCc1ccco1`, the activation was -9.92%.

`COc1ccc(C)cc1NC(=O)CSc1cccc[n+]1[O-]`: the activation was 6.31%.

Take `Cn1nc(C(C)(C)C)c(NC(=O)c2sccc2Cl)c1C(C)(C)C`: the activation was -8.28%.

As for `COc1ccc2nc(/N=C(\N)NC(=O)Nc3ccccc3)nc(C)c2c1`, the activation was 52.1% (active).

With `CC12CN(Cc3ccccc3)CC(C)(CN(Cc3ccccc3)C1)C2=NO`, the activation was -1.53%.

Regarding `COc1ccc(C)cc1NC(=O)CCCN1C(=O)NC(C)(C)C1=O`, the activation was 1.82%.

As to `CCCC1C(=O)N2C(N(C)C)=Nc3ccc(C)cc3N2C1=O` (centres undefined), the activation was 6.69%.

For `O=C(NCCCN1CCOCC1)c1cc2c(s1)CCC2`, the activation is -3.83%.

As to `CCCOc1ccc(C(=O)C(CCC(CNCC)C(=O)c2ccc(OCCC)cc2)CNCC)cc1` (centres undefined), the activation is 18.7% (active).

For `COc1cc(OC)cc(C(=O)N[C@H](C(=O)NNC(=O)c2ccc(Br)cc2)C(C)C)c1`, the activation is 23.4% (active).

For `Cc1ccc(NC(=O)NNC(=O)c2sccc2-n2cccc2)cc1`, the activation was -2.71%.

As to `Nc1cc(=O)n(Cc2ccccc2)c(=O)n1Cc1ccccc1`, the activation was -1.18%.

Turning to `Cc1cc(NC(=O)CSc2nc3cc(Cl)ccc3c(=O)n2Cc2ccco2)no1`, the activation is 41.2% (active).

Consider `Cn1c(=O)oc2cc(S(=O)(=O)N3CCC(C(=O)Nc4ccc(OC(F)(F)F)cc4)CC3)ccc21`, for which the activation is 32.2% (active).

Regarding `O=C(COc1ccccc1Cl)Nc1ccc(C(=O)c2ccc(C(=O)O)cc2)cc1`, the activation is -0.74%.

Consider `CS(=O)(=O)N(CC(=O)NCc1ccco1)c1ccc2c(c1)OCO2`, for which the activation was 2.32%.

With `COc1cc2ccccc2cc1C(=O)Nc1ccccc1C`, the activation is -12.4%.

For the compound `O=C(Nc1cccnc1Cl)c1cc(-c2ccccc2O)on1`, the activation was 64.8% (active).

In the case of `O=C(Cc1cccs1)N/N=C/c1ccc(OCc2ccccc2)cc1`, the activation is -8.99%.

Consider `O=C1c2ccccc2C(=O)N1CCCCCCN1C(=O)c2ccccc2C1=O`, for which the activation was -2.1%.
